Data as given in PubChem BioAssay AID1159580 (chemical genetic matrix, 2015).
Screen size: about 5,500 compounds; about 2,000 (36%) were called active. Not shown: some 18% with an inconclusive outcome. Cut-off read from the data, not from the text of the source: active = normalized growth mostly below about 0.91 (no sharp cut-off); inconclusive = no clear call, values can overlap the other calls; inactive = mostly above about 0.92. The list shows a part of the results.

Assay: chemical genetic growth profiling, strain panel (AID 1159580);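 note: tested at 20 µM; growth read once vehicle control cultures reached saturation at 30 °C; 1 = growth at the plate median or of vehicle wells; lower values mean less growth of the strain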
Conditions: S. cerevisiae deletion strains, growth OD

Measured: normalized growth

O=C(/C=C/c1ccccc1)O[C@H]1C[C@@H](O)[C@]2(O)C=CO[C@@H](O[C@@H]3O[C@H](CO)[C@@H](O)[C@H](O)[C@H]3O)[C@H]12
inactive: locus YAL021C, strain ccr4, active compounds read low 0.996 | locus YAL026C, strain drs2, active compounds read low 1.03 | locus YAL030W, strain snc1, active compounds read low 1.03 | locus YBL061C, strain skt5, active compounds read low 1.02 | locus YBR009C, strain hhf1, active compounds read low 1.05 | locus YBR023C, strain chs3, active compounds read low 1.02 | locus YBR171W, strain sec66, active compounds read low 1.03 | locus YBR231C, strain swc5, active compounds read low 1.03 | locus YBR279W, strain paf1, active compounds read low 1.02 | locus YCL011C, strain gbp2, active compounds read low 1.02 | locus YCL016C, strain dcc1, active compounds read low 1.03 | locus YCL061C, strain MRC1, active compounds read low 1.02 | locus YCL069W, strain vba3, active compounds read low 1.03 | locus YCR088W, strain abp1, active compounds read low 1.02 | locus YDL005C, strain med2, active compounds read low 1.02 | locus YDL040C, strain nat1, active compounds read low 1.03 | locus YDR001C, strain nth1, active compounds read low 1.02 | locus YDR069C, strain doa4, active compounds read low 1.03 | locus YDR137W, strain rgp1, active compounds read low 1.03 | locus YDR159W, strain sac3, active compounds read low 1.05 | locus YDR195W, strain ref2 1.01 | locus YDR297W, strain sur2, active compounds read low 1.02 | locus YDR334W, strain swr1, active compounds read low 1.03 | locus YDR335W, strain msn5, active compounds read low 1.02 | locus YDR392W, strain spt3, active compounds read low 0.927 | locus YEL003W, strain gim4, active compounds read low 1.03 | locus YEL037C, strain rad23, active compounds read low 1.02 | locus YEL061C, strain CIN8 (second series), active compounds read low 1.01 | locus YER015W, strain faa2, active compounds read low 1.02 | locus YER016W, strain bim1, active compounds read low 1.03 | locus YER111C, strain swi4, active compounds read low 1.03 | locus YER155C, strain BEM2 (second series), active compounds read low 1.04 | locus YFR010W, strain ubp6, active compounds read low 1.03 | locus YGL167C, strain pmr1, active compounds read low 1.02 | locus YGL173C, strain kem1, active compounds read low 1.03 | locus YGL227W, strain vid30, active compounds read low 1.03 | locus YGL240W, strain doc1, active compounds read low 1.04 | locus YGL253W, strain hxk2, active compounds read low 1.03 | locus YHR013C, strain ard1, active compounds read low 0.995 | locus YHR027C, strain rpn1, active compounds read low 1.03 | locus YHR030C, strain SLT2, active compounds read low 0.902 | locus YHR079C, strain IRE1, active compounds read low 0.939 | locus YHR142W, strain chs7, active compounds read low 0.998 | locus YJL092W, strain hpr5, active compounds read low 1.02 | locus YJL095W, strain BCK1 (second series), active compounds read low 1.03 | locus YJL095W, strain BCK1, active compounds read low 0.928 | locus YJL115W, strain asf1, active compounds read low 1.03 | locus YJL129C, strain trk1, active compounds read low 1.01 | locus YJL154C, strain vps35, active compounds read low 1.02 | locus YJL164C, strain tpk1, active compounds read low 1.01 | locus YJL166W, strain qcr8, active compounds read low 1.03 | locus YJL187C, strain SWE1, active compounds read low 1.02 | locus YJR066W, strain TOR1, active compounds read low 0.92 | locus YKL160W, strain elf1, active compounds read low 0.989 | locus YKR026C, strain gcn3, active compounds read low 1.03 | locus YKR091W, strain srl3, active compounds read low 1.02 | locus YLL001W, strain dnm1, active compounds read low 1.02 | locus YLL026W, active compounds read low 1.02 | locus YLL041C, strain sdh2, active compounds read low 1.02 | locus YLR027C, strain aat2, active compounds read low 1.02 | locus YLR113W, strain HOG1, active compounds read low 0.878 | locus YLR221C, strain rsa3, active compounds read low 1 | locus YLR258W, strain gsy2, active compounds read low 1.05 | locus YLR262C, strain YPT6 (second series), active compounds read low 1.04 | locus YLR320W, strain mms22, active compounds read low 1.02 | locus YLR342W, strain FKS1, active compounds read low 1.02 | locus YLR357W, strain rsc2, active compounds read low 1.02 | locus YLR370C, strain arc18, active compounds read low 1.02 | locus YLR384C, strain iki3, active compounds read low 1.03 | locus YML120C, strain ndi1, active compounds read low 0.999 | locus YMR058W, strain fet3, active compounds read low 1.02 | locus YMR125W, strain sto1, active compounds read low 1.03 | locus YMR129W, active compounds read low 1.02 | locus YMR205C, strain PFK2, active compounds read low 1.06 | locus YMR231W, strain pep5, active compounds read low 1.03 | locus YNL071W, strain lat1, active compounds read low 1.02 | locus YNL183C, strain NPR1, active compounds read low 0.951 | locus YNL209W, strain ssb2, active compounds read low 1.02 | locus YNL248C, strain rpa49, active compounds read low 0.992 | locus YNL322C, strain KRE1 (second series), active compounds read low 1.03 | locus YNR049C, strain mso1, active compounds read low 1.03 | locus YOR001W, strain rrp6, active compounds read low 1 | locus YOR070C, strain gyp1, active compounds read low 1.03 | locus YOR080W, strain dia2, active compounds read low 1.03 | locus YOR083W, strain WHI5, active compounds read low 0.986 | locus YOR106W, strain vam3, active compounds read low 1.01 | locus YOR231W, strain MKK1, active compounds read low 0.938 | locus YOR265W, strain rbl2, active compounds read low 1.02 | locus YOR270C, strain vph1, active compounds read low 1.03 | locus YOR290C, strain snf2, active compounds read low 0.969 | locus YPL051W, strain arl3, active compounds read low 1.01 | locus YPL078C, strain atp4, active compounds read low 0.996 | locus YPL106C, strain sse1, active compounds read low 1.04 | locus YPL240C, strain hsp82, active compounds read low 1.02 | locus YPL256C, strain CLN2, active compounds read low 0.943

CCCC[N+]1(C)C2CC(OC(=O)[C@H](CO)c3ccccc3)CC1C1OC12 (some centres not stated)
inactive: locus YAL013W, strain DEP1, active compounds read low 1 | locus YAL040C, strain CLN3, active compounds read low 1.05 | locus YCL061C, strain MRC1 (second series), active compounds read low 0.996 | locus YDR150W, strain NUM1, active compounds read low 1 | locus YDR363W, strain ESC2, active compounds read low 0.999 | locus YER002W, strain NOP16, active compounds read low 1.01 | locus YGR078C, strain PAC10, active compounds read low 0.989 | locus YGR229C, strain SMI1, active compounds read low 1.02 | locus YMR307W, strain GAS1, active compounds read low 0.976 | locus YNL153C, strain GIM3, active compounds read low 0.987 | locus YNL175C, strain NOP13, active compounds read low 1.02 | locus YNL197C, strain WHI3, active compounds read low 0.989 | locus YNL224C, strain SQS1, active compounds read low 0.99 | locus YNL322C, strain KRE1, active compounds read low 0.998 | locus YOR083W, strain WHI5 (second series), active compounds read low 0.99 | locus YPL055C, strain LGE1, active compounds read low 0.987 | locus YPL241C, strain CIN2, active compounds read low 1
